From PubChem
AmpC inh no detg = qHTS Inhibitors of AmpC Beta-Lactamase (assay without detergent); P00811; AmpC nitrocefin hydrolysis, absorbance 480 nm, 0.0001% Triton; Potency, µM (highest dose often 57.1 µM), for the others: at the top dose activity change, negative = inhibition, actives largely listed as inhibitors; hit rate 0.52% among 330,000; AID 485341, 2010;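 note: plate controls were no compound for no effect and no enzyme for full effect; nearly all actives have a fitted effect of over 20% in size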
Target sequence (P00811 whole entry, looked up): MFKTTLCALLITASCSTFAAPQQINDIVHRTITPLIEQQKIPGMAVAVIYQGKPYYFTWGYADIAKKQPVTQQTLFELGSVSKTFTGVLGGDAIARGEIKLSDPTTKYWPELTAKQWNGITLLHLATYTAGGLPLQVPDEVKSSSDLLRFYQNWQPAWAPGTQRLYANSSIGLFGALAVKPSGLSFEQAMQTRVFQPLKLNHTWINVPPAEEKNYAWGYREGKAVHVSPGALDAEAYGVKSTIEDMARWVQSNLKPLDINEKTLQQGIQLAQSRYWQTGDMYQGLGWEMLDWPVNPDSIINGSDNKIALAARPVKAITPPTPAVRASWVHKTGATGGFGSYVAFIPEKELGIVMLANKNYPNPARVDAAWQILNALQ
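AmpC (5.3 nM in the dispensed reagent) in 20 mM phosphate pH 7.0 with 0.01% (detergent screen) or 0.0001% Triton X-100 was preincubated with compounds for 15 min at room temperature. Nitrocefin was then added from an 800 uM solution, and hydrolysis was followed at 480 nm.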
FMDV inh = High Throughput Screening for Foot and Mouth Disease Virus Antivirals | Potency, µM (doses to about 57.9 µM), without a hit: at the top dose activity change, negative = inhibition, hits mostly inhibitors | hit rate 1.2% among 410,000 | FMDV antiviral cell-based qHTS; calls by dose curve; tested in HEK293T cells; note: read-out not given here; nearly all actives have a fitted effect of over 45% in size
AmpC detergent = qHTS Inhibitors of AmpC Beta-Lactamase (assay with detergent). hit rate 0.041% among 370,000. P00811. AmpC hydrolysis of nitrocefin, absorbance 480 nm, 0.01% Triton. Potency, µM (top dose mostly 114 µM), for inactives: at the highest dose activity change, negative = inhibition, actives largely listed as inhibitors;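 note: 0% = no-compound wells and -100% = no-enzyme wells; nearly all actives have a fitted effect of over 25% in size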
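20 mM phosphate pH 7.0 + 0.01% (detergent screen) or 0.0001% Triton X-100; 5.3 nM AmpC reagent; cpd preinc 15 min RT; nitrocefin (800 uM stock) to start; A480 q20 s × 4 min; Activity was normalised to no-enzyme and no-compound control wells.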
Sm TGR inh = qHTS Assay for the Inhibitors of Schistosoma Mansoni Peroxiredoxins. Schistosoma mansoni thioredoxin glutathione reductase (TGR), Q962Y6. purified TGR, DTNB reduction, TNB absorbance 405 nm. Potency, µM (doses to about 114 µM), for the others: at the top dose activity change, negative = inhibition, hits mostly inhibitors. hit rate 3% among 360,000. AID 485364, 2010; note: nearly all actives have a fitted effect of over 60% in size
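First, TGR (20 nM dispensed) and NADPH were mixed with compound. Second, a 15 min room-temperature incubation followed. Third, further NADPH and then DTNB were added to start the reaction. Finally, TNB absorbance was monitored kinetically.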
AMA1 RON2 block = qHTS for Inhibitors of AMA1-RON; Towards Development of Antimalarial Drug Lead: Primary Screen; Plasmodium falciparum AMA1 (3D7) - RON2 peptide interaction; AlphaScreen AMA1-biotinylated RON2 peptide binding; Potency, µM (titrated, usually from 58.2 µM), inactives show at the top dose activity change, negative = inhibition, actives largely listed as inhibitors; hit rate 0.2% among 360,000; AID 720542, 2013;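 note: 0% = vehicle wells and -100% = peptide control; nearly all actives have a fitted effect of over 45% in size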
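AMA1 (3D7) with his tag at 25 nM final met compounds first, then biotinylated RON2 peptide at 25 nM; detection used donor plus acceptor beads, 10 µg/mL apiece, read by AlphaScreen after 30 min at room temperature.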
Starred values were filed as active, the others as inactive; ? = inconclusive; / = not tested or not shown; ! = a repeat was not active; [ ] = dose if it differs, or a comment. In the library only some 4.1% were active in any assay of this set; here they are far more common. Unless noted, calls come from the whole dose curve; as a rule, active = well fitted curve in the direction sought with a large enough effect; inconclusive = small, poorly fitted or top-dose-only effect, or another doubt; inactive = no such curve, though single readings can be large; an effect the other way counts as inactive or inconclusive. Unless noted, % is set by controls: 0 for no effect and ±100 for the full control effect; potency is the fitted concentration of half-maximal effect.

SMILES	AmpC inh no detg	FMDV inh	AmpC detergent	Sm TGR inh	AMA1 RON2 block
O=C(CCCN1C(=O)c2cccnc2Oc2ccc(Cl)cc21)N1CCCCC1	38%	14%	-3%	13µM*	-11%
CCOC(=O)c1cc(C(=O)c2cc(Cl)ccc2O)coc1=N	5µM*	0%	-3%	-13%	6%
COc1ccc(NC(=O)c2coc(C)c2)cc1	-20%	28%	2%	0%	0%
COc1ccc(C(=O)NC(=S)Nc2ccc(N3CCOCC3)cc2)cc1Cl	22%	-23%	-3%	20µM*	13%
COc1ccc(NC(=O)/C=C/c2ccco2)cn1	-24%	31%	-7%	8.9µM*	-3%
COc1ccccc1CN1C(=O)[C@@H]2Cc3c([nH]c4ccccc34)C(C)(C)N2C1=O	/	28µM*	/	/	/
O=S(=O)(NC1CCCCCCC1)OCC(Cl)(Cl)Cl	-33%	15%	-6%	-24%	11%
O=C(Nc1cc(-c2ccccc2)[nH]n1)c1ccc(Cl)cc1	7.1µM*!	57%	0%	1%	23%
O=C(Nc1ccccc1)Nc1sccc1-c1nc2ccccc2s1	14µM*	-14%	8%	-10%	20%
COc1ccc(-c2nc(NC(=O)c3ccc(OCC(=O)Nc4ccc(F)cc4)c(OC)c3)sc2C)cc1	-30%	18µM*	?	5%	-7%
O=[N+]([O-])c1ccccc1CN1CCN(S(=O)(=O)c2ccccc2)CC1	/	0%	/	/	-10%
CCn1nc(C)c(CCN(C)C(=O)Nc2cc(Cl)ccc2C)c1C	/	-10%	12%	7%	/
CCc1ccc(NC(=O)N(CCN2CCOCC2)Cc2ccc3c(c2)CCCN3CC)cc1	182%	-16%	1%	-4%	?
CCOC(=O)c1c(S(=O)(=O)NCCc2ccco2)c(C)n(C)c1C	-13%	69%	?	-16%	-3%
CN(Cc1ccccc1)C(=C(Cl)Cl)C(=C1NCCN1)[N+](=O)[O-]	-18%	-3%	-6%	35µM*	25%
CNS(=O)(=O)c1ccc2nc(NC(=O)/C=C/c3ccco3)sc2c1	-20%	1%	6%	22µM*	-5%
O=S(=O)(c1ccccc1)c1ncc(C(F)(F)F)cc1Cl	-10%	11µM*	-11%	4µM*	7%
COc1ccc(Cl)cc1NC(=O)c1cnc2sc(N3CCOCC3)nn2c1=O	/	-13%	-1%	-8%	/
Cc1ccc(C(=O)NC(=S)Nc2ccc(N3CCOCC3)cc2)cc1C	-9%[2.29 µM]	-29%	?	-27%	-8%
Cc1ccc(NC(=O)c2ccc3c(c2)OCCO3)nc1	-13%	16µM*	-17%	2%	-5%
CCC(C)Nc1nc(-c2cccc(OC)c2O)nc2ccccc12 (stereo not given)	-19%	28µM*	?	-11%	5%
Cc1ccc(OCC(=O)NCC(=O)OCc2cc(=O)n3nc(C(C)C)sc3n2)cc1	/	7%	-9%	-9%	/
O=C(CNC(=O)c1ccco1)NCC(=O)OCc1cccc(Cl)c1	-5%	17%	-9%	-45%	6%
CCOC(=O)c1ccc(NC(=O)CCn2c(=O)c3cccn3c3cccnc32)cc1	/	-25%	-10%	1%	/
Cc1nc2cccnc2n1-c1cccc(C(=O)NCc2cccc(Cl)c2)c1	/	?	-4%	-15%	/
SMILES	AmpC inh no detg	FMDV inh	AmpC detergent	Sm TGR inh	AMA1 RON2 block
COc1ccc(NC(=S)Nc2cccc([N+](=O)[O-])c2)cc1	-30%	21%	-10%	20µM*	6%
COc1ccc(Cl)cc1C(Nc1cccnc1)c1ccc2cccnc2c1O (stereo not given)	-18%	-20%	9%	0.1µM*	-58%
Cc1c(C(=O)NCCCN2CCCC2=O)oc2ccc(S(=O)(=O)N3CCOCC3)cc12	20%	3%	-4%	-2%	-6%
COc1cccc(CNC(=O)c2c(OC)cc(=O)n3c2CCN(C(=O)C2=C(C)OCCO2)CC3)c1	/	31%	/	/	/
Cc1cccc(NC(=O)CSc2ccc(-c3ccccn3)nn2)c1	/	-1%	-7%	6%	/
O=C1NC(=Nc2ccc(O)cc2)S/C1=C\C=C\c1ccco1	18µM*	7%	2%	14µM*	-10%
COc1ccc2nc3oc(C(=O)N4CCN(c5cc(C)ccc5C)CC4)cc3cc2c1	/	-4%	-2%	89µM*	/
O=C(Cn1cc(C(=O)C2CC2)c2ccccc21)Nc1ccc(Br)cc1	/	-14%	22%	-2%	/
CCOC(=O)N1CCN(CC(O)COc2ccccc2C(C)C)CC1 (stereo not given)	133%	?	-5%	1%	-1%
COc1ccccc1-c1noc(-c2ccc(N3CCC(C)CC3)c([N+](=O)[O-])c2)n1	/	21%	-6%	5%	/
N#Cc1cccc(-c2nccc(-n3ccnc3)n2)c1	/	-7%	/	/	/
Cc1cc(C)nc(/N=C(\N)N2CCCCCC2)n1	-19%	-4%	-4%	2%	34%
Cc1cc(C=O)c(C)n1-c1cc(C(F)(F)F)ccc1N1CCOCC1	/	0%	0%	50µM*	-4%
[N-]=[N+]=NC(c1ccccc1)C(NC(=O)c1cc(C(F)(F)F)cc(C(F)(F)F)c1)c1ccccc1 (stereo not given)	/	25µM*	/	/	2%
COc1cc2c(cc1OC)C(c1ccc(-c3cc(Cl)ccc3Cl)o1)=NCC2	3%	18µM*	-11%	-4%	-13%
Cc1ccc(C2CC(c3ccc(C)cc3)n3nc(N)nc3N2)cc1 (stereo not given)	45µM*	-22%	?	-3%	9%
C=CCn1c(C)cc(C(=O)CN2C(=O)c3ccccc3S2(=O)=O)c1C	-31%	40µM*	-9%	-10%	33%[11.6 µM]
CCOc1ccc(CNS(=O)(=O)c2c(C(=O)N3CCCCCC3)c(C)n(C)c2C)cc1OC	/	-5%	19%	-3%	/
Cc1ccc(C)c(CN2C[C@H](Sc3nc4ccccc4[nH]3)C[C@H]2C(=O)N2CCCN(C)CC2)c1	/	10%	/	/	/
